Source: PubChem (National Center for Advancing Translational Sciences (NCATS))
p53ts 39C tox = qHTS Screen for Compounds that Selectively Target Cancer Cells with p53 Mutations: Cytotoxicity of p53ts Cells at the Nonpermissive Temperature; Potency, µM (doses to about 46.1 µM), inactives show at the top dose activity change, negative = cell killing, hits mostly cytotoxic; AID 902, 2007; H1299-p53A138V viability at 39C, ATP luminescence, 24 h; hit rate 1.5% among 130,000; further: on the % scale 0 is the no-effect control and ±100 the full control effect; nearly all actives have a fitted effect of over 55% in size
Peg3 imprint = qHTS Assay for Compounds that Induce Erasure of Genomic Imprints; mouse ES Peg3-LacZ reporter, beta-gal luminescence, 40 h; Potency, µM (top dose mostly 60.7 µM), inactives show at the top dose activity change, positive = activation, most hits filed as activators; hit rate 0.02% among 110,000
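Gelatin-coated wells received 300 freshly trypsinized female ES cells with a Peg3LacZ-Neo reporter on the maternal allele, then incubated 40 hours at 37C. BetaGlo was added for 5 minutes at room temperature before a single luminescence read.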
p53ts 32C kill = qHTS Screen for Compounds that Selectively Target Cancer Cells with p53 Mutations: Cytotoxicity of p53ts Cells at the Permissive Temperature; H1299-p53A138V at 32C, ATP luminescence viability, 24 h; Potency, µM (top dose mostly 46.1 µM), for inactives: at the top dose activity change, negative = cytotoxicity, usual class: cytotoxic; hit rate 0.93% among 130,000;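 further: 0% = DMSO and -100% = full killing by reference compound; nearly all actives have a fitted effect of over 55% in size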
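Cells: H1299 p53ts (A138V), 600/well, pre-incubated 16–30 h at 37C. Cpd up to 46 uM, 24 h, 32C. Readout: ATPlite luminescence, 20 min RT. Normalization: DMSO vs tamoxifen 100 uM. AC50 by Hill equation.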
IkB sig inh = IkB Signaling; ABC-DLBCL IkBa-CBG/CBR dual luciferase ratio, 4 h; response scale: scaled: untreated 0%, proteasome inhibitor 100%; Potency, µM (titrated, usually from 57.1 µM), for the others: at the top dose IkBa stabilization activation; hit rate 0.04% among 110,000; active means well fitted curve in the direction sought with a large enough effect in the signal ratio, not every such curve was filed as active; inconclusive means small, poorly fitted or top-dose-only effect, or a change in a side signal; the % refers to the signal ratio;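 further: the direction sought is a rising ratio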
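In this assay, an IκBα–CBG68 fusion accumulates when IKK-driven degradation is blocked; native CBR normalizes for cell number. OCI-Ly3 cells were treated 4 h with compound and doxycycline, then green and red light read after Chroma-Glo addition.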
Active calls of the source: *; ? = inconclusive; / = no result given; [ ] = remark or other dose. Rows were chosen to be rich in hits. Some 1.7% of all compounds tested hit in one or more screens of this group. Unless noted, the call rests on the fitted dose curve; in most records, active means well fitted curve in the direction sought with a large enough effect; inconclusive means small, poorly fitted or top-dose-only effect, or another doubt; inactive means no such curve, though single readings can be large; an effect the other way counts as inactive or inconclusive. Potency means the concentration at half of the fitted maximal effect.

SMILES	p53ts 39C tox	Peg3 imprint	p53ts 32C kill	IkB sig inh
Cc1ccc(O)c(NC(=O)CCS(=O)(=O)c2nc(-c3cccs3)cc(C(F)(F)F)n2)c1	?	23.5%[10.9 µM]	?	?
CCCCCCn1c(CN2CCC(C)CC2)nc2c1c(=O)n(C)c(=O)n2C	8.4%	-15.4%	-17.3%	-1.8%
CCCCc1ccc(-c2ccc(C)cc2O)nc1	?	-27.3%	12.6µM*	16.7%
CCCc1nn2c(=O)cc(COC(=O)c3ccc(NC(=O)COc4ccccc4F)cc3)nc2s1	10.0%	-13.4%[10.9 µM]	-0.5%	-1.4%
COc1ccc(C2C(C(=O)Nc3ccccc3)=C(C)Nc3nc(-c4ccccc4Cl)nn32)cc1OC (centres undefined)	0.1%	-7.8%[10.9 µM]	0.8%	?
N#Cc1cccc(-c2nc(NCCN3CCOCC3)c3ccccc3n2)c1	-15.2%	?	-6.6%	-10.3%[11.4 µM]
C=CCNc1nc(-c2cc3ccccc3o2)cs1	?	/	14.1µM*	/
COC(=O)[C@@]1(C)CCC[C@@]2(C)c3ccc(O)c(C(C)C)c3CCC21 (some centres undefined)	20µM*	-36.1%	?	/
O=C(/C=C/c1ccccc1)c1cccs1	-81.5%	-28.6%	31.6µM*	/
CC1CCCN(C(=O)c2cc3ccc4cccnc4c3[nH]2)C1 (centres undefined)	1.58µM*	-57.1%[10.9 µM]	0.794µM*	?
CCc1ccc(CNC(=O)c2cc(-c3ccc(Cl)s3)nc3ccccc23)cc1	13.2%	1.5%[10.9 µM]	-1.5%	0.2%
CN(C(=O)c1ccccc1)c1nc2ccccc2s1	12.6µM*	-55.9%	10µM*	?
Cc1cccc(CSc2nc3c(cc2C#N)CCC3)c1	-5.7%	/	-12.4%	/
CCCCOC(=O)c1cccc(NC(=O)c2cc3ccccc3o2)c1	10µM*	-13.5%[10.9 µM]	?	?
CCCCN1C(=O)c2[nH]nc(-c3ccccc3O)c2C1c1ccc(OCc2ccccc2)cc1 (centres undefined)	12.6µM*	-9.2%[10.9 µM]	23.6%	?
O=c1cc(-c2ccccc2)oc2cc(O)c(O)cc12	2µM*	-24.5%	2.51µM*	/
COc1ccc2c(c1)c(=O)c(S(=O)(=O)c1ccccc1)cn2CC(=O)Nc1ccc(C)c(Cl)c1	-23.2%	-13.6%[10.9 µM]	7.0%	?
CCCCS(=O)(=O)/C=C\C1C2C=CC(C2)C1S(=O)(=O)CCCC (centres undefined)	-2.9%	-14.8%	-1.3%	0.3%
Cc1cc2nc(-c3ccc(SCC(=O)N4CCN(C(=O)c5ccco5)CC4)nc3)[nH]c2cc1C	5.01µM*	-41.9%	6.31µM*	?
Cn1ccc2cc(NC(=O)Nc3cccnc3)ccc21	15.8µM*	-23.9%	?	0.5%
COc1cccc(-c2nc(-c3ccc(Br)o3)no2)c1	12.6µM*	-9.7%[10.9 µM]	?	3.9%
CCc1nnc(NC(=O)CSc2nc3c(cc2C#N)CCC3)s1	2µM*	-43.7%	2µM*	-2.1%
Cc1ccccc1NC(=O)c1c(C)oc2ccc(O)c(CN3CCCC3)c12	-4.3%	-7.6%[10.9 µM]	-10.1%	-1.6%
Cc1cccc(C#Cc2ccccc2)n1	?	-43.9%	12.6µM*	0.3%
Clc1ccccc1-c1nccc(-n2ccnc2)n1	0.2%	-5.0%	-1.6%	-2.2%[11.4 µM]
SMILES	p53ts 39C tox	Peg3 imprint	p53ts 32C kill	IkB sig inh
CCn1cnc2cc(NCc3nc4ccccc4n3Cc3ccccc3)ccc21	-28.7%	/	-27.0%	/
O=C(CSc1nc2c(oc3ccccc32)c(=O)[nH]1)Nc1cccc(Cl)c1	7.94µM*	12.6%[10.9 µM]	10µM*	?
CCOC(=O)CC(NS(=O)(=O)c1ccc2[nH]c3c(c2c1)CCCC3)c1ccccc1Cl (centres undefined)	12.6µM*	-13.6%[10.9 µM]	32.3%	-0.4%
COc1ccc(/C=C/C(=O)c2ccc(O)cc2O)cc1OC	72.6%	5.8%	?	/
CCc1cccc(C)c1NC(=O)c1cc(CN2CCCC2)on1	-5.1%	-5.9%[10.9 µM]	2.0%	-0.2%
COc1ccccc1NC(=O)c1cc2ccc3cccnc3c2[nH]1	7.94µM*	-11.7%[10.9 µM]	10µM*	14.9%
